The results in this text go back to ChEMBL document CHEMBL3988442, “University of Dundee, Small-Polar-MMV Screening Library” (2021).

What all share (design): scale not given: direction of the effect not stated beside the values
Assay [1] addresses Protein translocase subunit SecA (Escherichia coli (strain K12)) (UniProt P10408). As to the kind of experiment: Assay to Identify E. coli SecA ATPase Inhibitors. It is filed as functional. Particulars: 30 µM.
Assay [2] concerns the target T1, Ubiquitin-activating enzyme e1, putative (Leishmania donovani (strain BPK282A1)) (UniProt E9BSI1).
T1 sequence (whole entry): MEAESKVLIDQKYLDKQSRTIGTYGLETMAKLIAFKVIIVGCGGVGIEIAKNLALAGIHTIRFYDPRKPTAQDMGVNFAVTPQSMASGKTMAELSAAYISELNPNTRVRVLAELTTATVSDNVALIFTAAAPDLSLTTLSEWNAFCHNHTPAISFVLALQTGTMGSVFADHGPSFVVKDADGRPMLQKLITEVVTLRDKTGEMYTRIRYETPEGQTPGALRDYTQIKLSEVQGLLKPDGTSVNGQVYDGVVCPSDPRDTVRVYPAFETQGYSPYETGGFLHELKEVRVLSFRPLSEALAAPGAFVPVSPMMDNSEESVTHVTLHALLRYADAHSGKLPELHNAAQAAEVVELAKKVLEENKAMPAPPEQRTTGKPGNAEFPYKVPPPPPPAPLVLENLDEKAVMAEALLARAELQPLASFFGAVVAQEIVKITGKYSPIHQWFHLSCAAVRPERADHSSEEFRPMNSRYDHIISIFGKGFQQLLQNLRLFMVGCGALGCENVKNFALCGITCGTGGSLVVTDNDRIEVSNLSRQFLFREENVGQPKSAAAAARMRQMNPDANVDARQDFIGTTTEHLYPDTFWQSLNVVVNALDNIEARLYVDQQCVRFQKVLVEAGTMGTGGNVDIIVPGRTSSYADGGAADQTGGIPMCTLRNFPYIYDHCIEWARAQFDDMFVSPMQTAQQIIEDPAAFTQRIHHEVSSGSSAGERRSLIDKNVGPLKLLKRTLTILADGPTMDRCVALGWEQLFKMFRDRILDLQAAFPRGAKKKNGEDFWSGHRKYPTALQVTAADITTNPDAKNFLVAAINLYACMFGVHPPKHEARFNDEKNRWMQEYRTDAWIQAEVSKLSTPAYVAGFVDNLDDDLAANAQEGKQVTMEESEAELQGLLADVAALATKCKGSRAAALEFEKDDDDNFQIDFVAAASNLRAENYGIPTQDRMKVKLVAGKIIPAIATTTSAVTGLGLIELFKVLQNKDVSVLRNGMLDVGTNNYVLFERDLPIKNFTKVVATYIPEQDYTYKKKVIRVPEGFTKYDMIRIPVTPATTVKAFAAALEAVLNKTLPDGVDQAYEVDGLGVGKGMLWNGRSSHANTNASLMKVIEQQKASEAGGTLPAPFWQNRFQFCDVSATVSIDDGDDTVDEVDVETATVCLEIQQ
Nature of the assay: Leishmania donovani Ubiquitin Activating Enzyme (LdE1). Type of assay: functional. The conditions noted are these: 30 µM.

In assay [3] the target is Sialic acid-binding Ig-like lectin 9 (Homo sapiens) (UniProt Q9Y336). As to the kind of experiment: Hs-Siglec9 ALPHAscreen SOP 20170721. The conditions noted are these: 10 µM. In general terms: In Alpha technology, singlet oxygen from a donor bead excites a nearby acceptor bead.
Sequence of Sialic acid-binding Ig-like lectin 9 (Homo sapiens) (Q9Y336 whole entry): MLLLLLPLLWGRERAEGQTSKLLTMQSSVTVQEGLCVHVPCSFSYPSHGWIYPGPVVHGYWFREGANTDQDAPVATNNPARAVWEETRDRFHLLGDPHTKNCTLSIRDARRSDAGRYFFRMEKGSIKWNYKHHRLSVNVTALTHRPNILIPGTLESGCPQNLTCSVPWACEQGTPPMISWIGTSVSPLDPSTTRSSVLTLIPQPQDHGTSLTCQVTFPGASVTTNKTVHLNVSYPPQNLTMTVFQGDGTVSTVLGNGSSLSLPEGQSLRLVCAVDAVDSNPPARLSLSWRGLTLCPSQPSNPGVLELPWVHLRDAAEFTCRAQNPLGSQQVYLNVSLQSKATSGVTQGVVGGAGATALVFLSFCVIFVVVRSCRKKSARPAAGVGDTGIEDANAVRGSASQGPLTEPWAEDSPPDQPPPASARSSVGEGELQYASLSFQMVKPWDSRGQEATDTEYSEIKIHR
For assay [4], the system named is Trypanosoma cruzi. Nature of the assay: Trypanosoma cruzi phosphomannomutase and mannose-1-phosphate guanylyltransferase assay. Type of assay: functional. Particulars: 10 µM.
Assay [5] deals with T2, Arginase-2, mitochondrial (Homo sapiens) (UniProt P78540).
T2 sequence (whole entry): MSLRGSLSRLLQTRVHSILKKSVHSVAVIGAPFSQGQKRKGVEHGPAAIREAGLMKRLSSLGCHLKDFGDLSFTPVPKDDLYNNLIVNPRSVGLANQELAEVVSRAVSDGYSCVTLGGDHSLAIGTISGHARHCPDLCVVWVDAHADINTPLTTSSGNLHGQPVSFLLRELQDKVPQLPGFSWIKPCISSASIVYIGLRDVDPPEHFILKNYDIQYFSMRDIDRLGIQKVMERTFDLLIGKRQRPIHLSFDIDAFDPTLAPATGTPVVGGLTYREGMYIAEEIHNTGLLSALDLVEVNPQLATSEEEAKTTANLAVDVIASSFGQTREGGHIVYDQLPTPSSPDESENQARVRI
Nature of the assay: in vitro enzyme assay to detect the production of urea directly proportional to the activity of Arginase II. Also: in the data most compounds retested in dose-response had high values. It is filed as functional. Particulars: 33.3 µM.

For assay [6], the target named is T3, Proteasome subunit beta (Trypanosoma cruzi) (UniProt O96673).
T3 sequence (whole entry): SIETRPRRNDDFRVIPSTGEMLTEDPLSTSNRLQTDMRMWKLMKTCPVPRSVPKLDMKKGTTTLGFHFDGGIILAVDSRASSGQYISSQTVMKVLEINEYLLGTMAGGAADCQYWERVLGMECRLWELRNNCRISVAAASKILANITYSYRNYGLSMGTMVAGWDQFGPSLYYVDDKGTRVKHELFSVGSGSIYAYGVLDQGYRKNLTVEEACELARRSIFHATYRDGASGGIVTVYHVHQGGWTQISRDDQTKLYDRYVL
As to the kind of experiment: Trypanosoma cruzi proteasome chymotrypsin-like activity (TcProtChymo) assay. Also: in the data most compounds retested in dose-response had high values. It is filed as functional. The conditions noted are these: 9.37 µM.

The species named for assay [7] is Homo sapiens. As to the kind of experiment: To identify inhibition of the IFN signalling (Jak-Stat) pathway via expression of an eGFP reporter gene under the control of an IFN-stimulated response element (ISRE) containing MxA promoter. It is filed as functional. Particulars: 30 µM.
Assay [8] has as its target T4, Tyrosyl-tRNA synthetase, putative (Trypanosoma cruzi (strain CL Brener)) (UniProt Q4DSP6).
T4 sequence (whole entry): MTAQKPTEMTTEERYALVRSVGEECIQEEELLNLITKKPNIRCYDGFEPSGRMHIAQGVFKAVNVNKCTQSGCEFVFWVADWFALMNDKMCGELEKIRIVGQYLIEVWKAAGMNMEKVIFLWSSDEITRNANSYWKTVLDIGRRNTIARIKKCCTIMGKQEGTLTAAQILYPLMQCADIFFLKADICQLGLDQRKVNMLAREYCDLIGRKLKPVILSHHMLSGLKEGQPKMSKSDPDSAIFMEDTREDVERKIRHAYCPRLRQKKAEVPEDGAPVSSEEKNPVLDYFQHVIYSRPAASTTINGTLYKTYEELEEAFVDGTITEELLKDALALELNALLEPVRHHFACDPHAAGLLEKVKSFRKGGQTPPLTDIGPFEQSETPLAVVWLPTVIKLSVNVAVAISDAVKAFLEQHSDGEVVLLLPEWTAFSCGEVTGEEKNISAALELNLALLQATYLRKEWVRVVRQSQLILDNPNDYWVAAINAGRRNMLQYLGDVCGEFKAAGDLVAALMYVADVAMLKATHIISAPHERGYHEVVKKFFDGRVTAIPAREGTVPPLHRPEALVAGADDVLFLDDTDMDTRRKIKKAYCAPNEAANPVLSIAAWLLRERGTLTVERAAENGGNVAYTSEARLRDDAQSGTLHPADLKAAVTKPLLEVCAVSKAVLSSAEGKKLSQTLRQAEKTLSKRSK
Nature of the assay: Trypanosoma cruzi tyrosyl tRNA synthetase (TcYRS) _High Tyrosine SOP. Also: in the data most compounds retested in dose-response had high values. Particulars: 30 µM. It is filed as functional.

Assay [9] concerns the target T4, Tyrosyl-tRNA synthetase, putative (Trypanosoma cruzi (strain CL Brener)). Nature of the assay: Trypanosoma cruzi tyrosyl tRNA synthetase (TcYRS) SOP. It is filed as functional. The conditions noted are these: 30 µM.
Assay [10] addresses Chromo domain-containing protein 1 (Saccharomyces cerevisiae (strain ATCC 204508 / S288c) (Baker's yeast)) (UniProt P32657). Nature of the assay: ScCHD-1 Enzyme Inhibition Assay. Also: in the data most compounds retested in dose-response had high values. The conditions noted are these: 30 µM. It is filed as functional.

For part of these data: Measured potencies and affinities stand elsewhere.

Sequence of Protein translocase subunit SecA (Escherichia coli (strain K12)) (P10408 whole entry): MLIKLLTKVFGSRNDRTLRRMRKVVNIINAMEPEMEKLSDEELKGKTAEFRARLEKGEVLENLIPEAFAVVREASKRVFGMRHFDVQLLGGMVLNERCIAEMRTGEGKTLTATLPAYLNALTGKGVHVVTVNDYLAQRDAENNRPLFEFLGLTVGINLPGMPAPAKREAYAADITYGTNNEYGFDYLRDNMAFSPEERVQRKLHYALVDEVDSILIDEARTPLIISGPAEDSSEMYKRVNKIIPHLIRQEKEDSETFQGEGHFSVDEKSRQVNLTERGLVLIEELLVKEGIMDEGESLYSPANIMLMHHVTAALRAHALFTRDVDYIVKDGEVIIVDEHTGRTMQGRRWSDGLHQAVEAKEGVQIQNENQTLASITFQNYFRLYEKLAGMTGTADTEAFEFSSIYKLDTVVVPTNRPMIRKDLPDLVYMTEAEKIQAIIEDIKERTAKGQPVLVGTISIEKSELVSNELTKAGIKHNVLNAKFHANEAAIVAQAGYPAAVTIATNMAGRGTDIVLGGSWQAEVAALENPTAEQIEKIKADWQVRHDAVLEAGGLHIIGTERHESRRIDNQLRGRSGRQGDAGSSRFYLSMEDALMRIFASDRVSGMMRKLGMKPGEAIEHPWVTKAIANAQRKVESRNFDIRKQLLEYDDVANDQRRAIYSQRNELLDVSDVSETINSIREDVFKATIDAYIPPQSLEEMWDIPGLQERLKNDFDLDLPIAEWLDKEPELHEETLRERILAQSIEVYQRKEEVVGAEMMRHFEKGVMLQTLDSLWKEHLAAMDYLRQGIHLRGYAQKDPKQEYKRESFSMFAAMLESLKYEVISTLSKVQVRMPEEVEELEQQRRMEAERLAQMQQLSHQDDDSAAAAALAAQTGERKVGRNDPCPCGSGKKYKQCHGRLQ
Sequence of Chromo domain-containing protein 1 (Saccharomyces cerevisiae (strain ATCC 204508 / S288c) (Baker's yeast)) (P32657 whole entry, the tested form may be a part): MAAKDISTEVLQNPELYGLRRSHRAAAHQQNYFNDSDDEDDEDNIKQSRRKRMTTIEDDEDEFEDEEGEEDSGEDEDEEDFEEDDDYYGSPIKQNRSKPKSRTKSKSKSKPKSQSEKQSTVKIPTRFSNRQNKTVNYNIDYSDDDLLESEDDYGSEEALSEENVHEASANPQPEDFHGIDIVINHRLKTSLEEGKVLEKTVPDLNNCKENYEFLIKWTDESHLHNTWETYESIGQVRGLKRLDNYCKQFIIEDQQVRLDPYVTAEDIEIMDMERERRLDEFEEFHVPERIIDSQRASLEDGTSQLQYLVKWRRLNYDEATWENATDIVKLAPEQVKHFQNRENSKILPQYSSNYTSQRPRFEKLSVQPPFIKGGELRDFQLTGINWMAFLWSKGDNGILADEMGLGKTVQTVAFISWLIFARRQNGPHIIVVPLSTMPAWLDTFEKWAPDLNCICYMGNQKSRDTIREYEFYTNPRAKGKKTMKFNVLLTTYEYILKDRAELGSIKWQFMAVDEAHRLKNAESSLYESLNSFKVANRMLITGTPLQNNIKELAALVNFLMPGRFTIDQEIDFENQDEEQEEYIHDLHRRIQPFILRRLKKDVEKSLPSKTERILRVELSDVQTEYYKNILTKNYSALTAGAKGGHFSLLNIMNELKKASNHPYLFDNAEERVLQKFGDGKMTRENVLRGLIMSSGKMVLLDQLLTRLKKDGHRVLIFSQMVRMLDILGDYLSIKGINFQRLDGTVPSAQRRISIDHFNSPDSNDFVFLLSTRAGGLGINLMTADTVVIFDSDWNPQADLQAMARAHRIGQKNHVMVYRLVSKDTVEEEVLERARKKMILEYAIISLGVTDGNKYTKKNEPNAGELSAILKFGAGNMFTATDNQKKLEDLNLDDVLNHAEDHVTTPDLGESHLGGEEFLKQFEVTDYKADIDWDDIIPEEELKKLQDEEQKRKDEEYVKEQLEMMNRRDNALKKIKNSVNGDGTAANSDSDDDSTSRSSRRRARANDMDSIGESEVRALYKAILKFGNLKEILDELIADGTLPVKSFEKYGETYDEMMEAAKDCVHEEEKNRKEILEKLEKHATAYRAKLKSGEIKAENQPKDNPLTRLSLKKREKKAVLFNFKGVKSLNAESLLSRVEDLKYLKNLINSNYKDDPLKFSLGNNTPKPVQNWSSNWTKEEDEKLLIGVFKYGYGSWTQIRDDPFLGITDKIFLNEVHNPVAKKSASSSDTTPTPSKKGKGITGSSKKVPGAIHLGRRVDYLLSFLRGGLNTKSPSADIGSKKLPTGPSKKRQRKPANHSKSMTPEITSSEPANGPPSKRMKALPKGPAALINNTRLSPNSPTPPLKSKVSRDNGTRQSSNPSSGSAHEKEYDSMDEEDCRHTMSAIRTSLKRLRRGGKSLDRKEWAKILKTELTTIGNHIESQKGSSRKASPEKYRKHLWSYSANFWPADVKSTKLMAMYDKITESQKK

Turning to `CN1CCOC(CNC(=O)CCCOc2ccccc2F)C1` (stereo not given), the Percent Effect in assay [1] was -2.16%; in assay [2], 12.8%; in assay [3], 3.45%; in assay [4], 1.6%; in assay [5] it was 2.87%; in assay [6] it was 18.5%. Also, the Percent Effect in [7] was 18.2%; in assay [8] it was 10.1%; in [9], 22.9%; in [10] it was -4.86%.

On to `CCCN(CC)C(=O)c1cc2c(c3ccccc3n2C)n1C(=O)N(C)C`, for which the Percent Effect is -6.54% in assay [1]; 11.7% in assay [2]; 4.77% in assay [3]; 0.292% in assay [4]; 4.05% in [5]; 6.27% in assay [6]. Besides, the Percent Effect in assay [7] is -7.65%; in assay [8], 6.84%; in assay [9], 10.3%; in assay [10], -0.293%.

For `O=C(NCC1COCc2c(-c3cccnc3)nnn2C1)c1cccs1` (stereo not given), the Percent Effect in [1] was -1.54%; in [2], 9.09%; in [3] it was -6.14%; in assay [4], -8.28%; in [5] it was -12.2%; in [6], 13%. In addition, the Percent Effect in [7] is 4.75%; in assay [8], 10%; in assay [9], 10.3%; in assay [10] it was -4.23%.

`CN(Cc1cccc(F)c1)C(=O)CN1CCOC(Cn2cccn2)C1` (stereo not given): the Percent Effect was 0.367% in [1]; 0% in [2]; 7.99% in assay [3]; 0.933% in [4]; 0.615% in assay [5]; 3.86% in assay [6]. Also, the Percent Effect in assay [7] is 8.18%; in [8], 3.92%; in assay [9], 9.41%; in [10] it was -0.994%.

Take `COCCCNc1nccc(-c2c[nH][nH]c2=O)n1`: the Percent Effect in assay [1] was -1.57%; in assay [2], 8%; in [3], -3.19%; in assay [4] it was -6.63%; in [5], -3.55%; in assay [6], 19.9%. Also, the Percent Effect is 12.9% in assay [7], -1.58% in [8], 0% in assay [9] and -11.7% in assay [10].

Consider `CS(=O)(=O)N1CCC(NC(=O)COc2ccc(Cl)c(Cl)c2)CC1`, for which the Percent Effect in assay [1] is -0.592%; in assay [2], 15.6%; in [3], -0.737%; in assay [4], -2.24%; in [5] it was -2.66%; in assay [6], 3.86%. In addition, the Percent Effect is 10.2% in assay [7], 13.7% in assay [8], 28.2% in [9] and -8.55% in assay [10].

As for `CCn1cc2c(n1)C(COC)CN(Cc1ccccn1)C2` (stereo not given), the Percent Effect is -4.98% in assay [1]; 9.09% in assay [2]; -6.05% in assay [3]; -2.43% in [4]; -2.43% in assay [5]; 16.7% in assay [6]. For the same compound, the Percent Effect in assay [7] is 34.2%; in assay [8], 2.63%; in assay [9], 7.69%; in assay [10], -3.98%.

For the compound `CC(C)(C)n1ncc2c1NC(=O)CC2c1ccccc1` (stereo not given), the Percent Effect in [1] was -4.86%; in [2], 5.41%; in assay [3], 5.59%; in assay [4], 2.23%; in [5] it was -3.15%; in [6] it was 13.2%. For the same compound, the Percent Effect was determined as 12.2% in assay [7], 3.72% in [8], 14.6% in assay [9] and 96% in assay [10].

As to `CCOC(=O)CNC(=O)c1cccnc1Oc1ccc(Cl)cc1`, the Percent Effect was 3.19% in assay [1]; 1.3% in [2]; 56.3% in assay [3]; 0.375% in assay [4]; 6.85% in [5]; 11.6% in assay [6]. Besides, the Percent Effect in assay [7] is 25.5%; in assay [8] it was 3.87%; in assay [9], 0%; in [10], -12.4%.

Regarding `O=C1C(NCc2nnc3n2CCCC3)CCN1c1ccccc1` (stereo not given), the Percent Effect in assay [1] is -2.98%; in [2] it was 10.3%; in assay [3] it was -1.63%; in [4], 8.17%; in assay [5] it was 7.79%; in assay [6] it was -2.99%. Besides, the Percent Effect was 18.5% in assay [7], 3.35% in assay [8], 13.2% in assay [9] and -2.81% in [10].

As to `Cc1cc(N2CCC(CC(N)=O)CC2)nc(-c2ccncc2)n1`, the Percent Effect in [1] was -7.29%; in assay [2] it was 13%; in assay [3], 10.8%; in [4] it was -1.87%; in assay [5], 3.07%; in [6], 11.1%. Besides, the Percent Effect in assay [7] was -5.86%; in [8], 7.84%; in assay [9], 21.2%; in assay [10], -6.28%.

Take `CCc1n[nH]c(C2CN(C(=O)c3nc(C)n4ccccc34)CCO2)n1` (stereo not given): the Percent Effect in assay [1] was -2.26%; in assay [2], 13%; in assay [3] it was 11.1%; in assay [4], -1.49%; in assay [5], 10%; in assay [6], 9.82%. In addition, the Percent Effect was -10.3% in assay [7], 4.9% in assay [8], 16.5% in assay [9] and -11% in [10].
